# In PubChem BioAssay:
# Values joined by “and” are separate entries in the source; they are usually repeats but may differ in a detail not shown here. Equal values may be shown once. Results filed as inconclusive are left out. The source holds several records for some structures; these can differ, active in one and inactive in another. Active and inactive are the calls of the source. Unless noted, no stated cut-off is given here; in the data, active means inhibition above about 80%; inactive means the rest.
# Experiments:
# [1] = differential killing of epithelial or mesenchymal cells, primary screen, imaging, PC-3E GFP, TEM4-18 mCherry, co-culture (AID 1345086;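 active means compounds killing one labelled cell type while sparing the other, by normalised counts and ratio limits, not self-fluorescent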;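 further: cells exposed to compound for 72 h before imaging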;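 on red/green cell ratio (normalised): normalised mesenchymal count divided by normalised epithelial count so high means epithelial killing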); details: imaging cell counts, at 1 µM
# [2] = growth inhibition of DIPG glioma cells, dose response, cell-based, SU-DIPG-XVII, MIPE5.0, CellTiter-Glo, qHTS (AID 1347060; cut-off not given, nearly all actives have AC50 up to about 26 µM;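 further: cells exposed to compound for 48 hours before viability readout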); details: SU-DIPG-XVII viability, CellTiter-Glo ATP luminescence
# [3] = growth inhibition of DIPG glioma cells, dose response, cell-based, JHH-DIPG-1, MIPE4.0, CellTiter-Glo, qHTS (AID 1347062; cut-off not given, nearly all actives have AC50 up to about 27 µM;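 further: cells exposed to compound for two days before readout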); details: JHH-DIPG-1 viability, CellTiter-Glo ATP luminescence
# [4] = growth inhibition of DIPG glioma cells, dose response, cell-based, SU-DIPG-IV, MIPE4.0, CellTiter-Glo, qHTS (AID 1347063; cut-off not given, nearly all actives have AC50 up to about 30 µM;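 further: compound exposure lasted 48 hours before the viability readout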); details: SU-DIPG-IV viability, CellTiter-Glo ATP luminescence
# [5] = growth inhibition of DIPG glioma cells, dose response, cell-based, SU-DIPG-XIII, MIPE5.0, CellTiter-Glo, qHTS (AID 1347064; cut-off not given, nearly all actives have AC50 up to about 23 µM;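 further: cells exposed to compound for 48 hours before the viability read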); details: SU-DIPG-XIII viability, CellTiter-Glo ATP luminescence
# [6] = viability loss in pontine glioma line – cell-based, SU-DIPG-XXV, MIPE5.0, CellTiter-Glo, qHTS, dose response (AID 1347065; cut-off not given, nearly all actives have AC50 up to about 26 µM;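 further: cells exposed to compound for 48 hours before ATP readout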); details: CellTiter-Glo ATP luminescence
# [7] = SU-DIPG-VI glioma cell viability, MIPE4.0 library, CellTiter-Glo luminescence, qHTS (AID 1347066; cut-off not given, nearly all actives have AC50 up to about 30 µM;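 further: cells exposed to compound for 48 hours before readout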); details: CellTiter-Glo ATP luminescence
# [8] = inhibitors of Cryptococcus chitosan production, flow cytometry, Cibacron Brilliant Red staining (AID 1347148; call rule not given here;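 further: compound exposure lasted three days at 37 degrees C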); details: Cryptococcus neoformans chitosan, stronger effect = lower value; at 10 µM unless noted
# [9] = molecular target: Mitogen-activated protein kinase 7 (Homo sapiens) (UniProt Q13164); experiment: ERK5 transactivation activators in reporter cells, primary screen, cell-based, HTS (AID 1508626;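 active means luciferase signal above three times the same-plate solvent-only control wells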;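 further: luciferase driven by Gal4-ERK5 fusion binding five Gal4 sites before minimal TATA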); details: HeLa Gal4-ERK5 transactivation, 18 h, at 5 µM, stronger effect = higher value
# [10] = LFS_MB_P medulloblastoma growth inhibition, cell-based, chromothripsis tumors, cisplatin or BGB combos (AID 1671449); details: LFS_MB_P medulloblastoma cells;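 further: cells exposed for 96 hours; 0% = vehicle DMSO and 100% = killing by high DMSO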
# [11] = HDN33 neuroblastoma growth inhibition, cell-based, chromothripsis tumors, cisplatin or BGB combos (AID 1671450); details: HDN33 neuroblastoma cells, stronger effect = higher value;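 further: cells exposed to compound for four days; 0% = vehicle DMSO and 100% = cell killing by high DMSO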
# [12] = ICB984 medulloblastoma cell growth inhibition, synergistic combos for chromothripsis tumors, cisplatin or BGB combos (AID 1671451; call rule not given here;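 further: cells exposed for 96 hours before readout; 0% = vehicle DMSO and 100% = killing by high DMSO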); details: ICB984 medulloblastoma cells, drug combinations, stronger effect = higher value
# [13] = LFS_MB_1R medulloblastoma cell growth inhibition, synergistic combos for chromothripsis tumors, cisplatin or BGB combos (AID 1671452); details: LFS_MB_1R medulloblastoma cells, stronger effect = higher value;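 further: cells exposed for 96 hours before readout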
# [14] = HTB85 osteosarcoma cell growth inhibition, synergistic combos for chromothripsis tumors, BGB or cisplatin IC20 combos (AID 1671453); details: HTB85 osteosarcoma cells, drug combinations, stronger effect = higher value;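 further: cells exposed for 96 hours before readout; 0% = vehicle DMSO and 100% = high DMSO killing control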
# [15] = CRL2098 osteosarcoma cell growth inhibition, synergistic combos for chromothripsis tumors, BGB or cisplatin IC20 combos (AID 1671454); details: CRL2098 osteosarcoma cells, drug combinations, stronger effect = higher value;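 further: cells exposed for 96 h before readout; 0% = vehicle DMSO and 100% = killing by high DMSO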
# [16] = HD-MB03 medulloblastoma cell growth inhibition, synergistic combos for chromothripsis tumors, BGB or cisplatin IC20 combos (AID 1671455; in the data active means inhibition above about 83%;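 further: 0% = vehicle DMSO and 100% = high DMSO as cytotoxic control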); details: HD-MB03 medulloblastoma cells, stronger effect = higher value
# [17] = UWB1.289 ovarian carcinoma cell growth inhibition, synergistic combos for chromothripsis tumors, BGB or cisplatin combos (AID 1671456); details: UWB1.289 ovarian carcinoma cells, stronger effect = higher value;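 further: cells exposed to compound for four days; 0% = vehicle DMSO and 100% = killing by high DMSO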
# [18] = LFS_MB_2R medulloblastoma cell growth inhibition, synergistic combos for chromothripsis tumors, cisplatin combos (AID 1671457); details: LFS_MB_2R medulloblastoma cells, stronger effect = higher value;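 further: cells exposed to compound for four days before readout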
# [19] = MDA-MB-436 breast carcinoma cell growth inhibition, synergistic combos for chromothripsis tumors, BGB or cisplatin combos (AID 1671458; call rule not given here;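 further: cells exposed for 96 hours; 0% = vehicle DMSO and 100% = killing by high DMSO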); details: MDA-MB-436 breast carcinoma growth inhibition, drug combinations, stronger effect = higher value
# [20] = UWB1.289_BRCA1 ovarian cancer growth, cell-based, BGB or cisplatin combinations (AID 1671459); details: UWB1.289 BRCA1 ovarian carcinoma, drug combinations, stronger effect = higher value
# [21] = human astrocyte viability loss, single and combined drugs, cytotoxicity control for chromothriptic childhood tumor combination screen, cell-based, BGB or cisplatin IC20 combos (AID 1671460); details: Human astrocytes, drug combinations, stronger effect = higher value;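 further: cells exposed to compounds for 96 hours before viability readout; 0% = vehicle and 100% = killing control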
# [22] = growth inhibition of BT084 medulloblastoma cells, cell-based, ICGC_MB145, cisplatin and BGB IC40 combos (AID 1671461); details: drug combinations, stronger effect = higher value;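 further: cells exposed to drugs for 96 hours; 0% = vehicle DMSO and 100% = high DMSO full killing control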
# [23] = growth inhibition of RCMB18 medulloblastoma cells, cell-based, cisplatin and BGB IC40 combos (AID 1671462); details: stronger effect = higher value;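 further: cells exposed to compound for four days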
# [24] = growth inhibition of CRL1545 osteosarcoma cells, cell-based, cisplatin and BGB IC20 combos (AID 1671464); details: stronger effect = higher value;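 further: cells exposed to compound for 96 hours before readout; 0% = vehicle DMSO and 100% = high DMSO killing control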
# [25] = measured here: combination with BGB IC40, at 0.05 µM
# [26] = measured here: with BGB IC20 combination, at 0.5 µM
# [27] = measured here: with cisplatin IC20 combination, at 0.5 µM
# [28] = measured here: combination with cisplatin, at 0.5 µM
# [29] = measured here: combination with cisplatin, at 5 µM
# Mitogen-activated protein kinase 7 (Homo sapiens), sequence (Q13164 whole entry, looked up, the tested form may be a part): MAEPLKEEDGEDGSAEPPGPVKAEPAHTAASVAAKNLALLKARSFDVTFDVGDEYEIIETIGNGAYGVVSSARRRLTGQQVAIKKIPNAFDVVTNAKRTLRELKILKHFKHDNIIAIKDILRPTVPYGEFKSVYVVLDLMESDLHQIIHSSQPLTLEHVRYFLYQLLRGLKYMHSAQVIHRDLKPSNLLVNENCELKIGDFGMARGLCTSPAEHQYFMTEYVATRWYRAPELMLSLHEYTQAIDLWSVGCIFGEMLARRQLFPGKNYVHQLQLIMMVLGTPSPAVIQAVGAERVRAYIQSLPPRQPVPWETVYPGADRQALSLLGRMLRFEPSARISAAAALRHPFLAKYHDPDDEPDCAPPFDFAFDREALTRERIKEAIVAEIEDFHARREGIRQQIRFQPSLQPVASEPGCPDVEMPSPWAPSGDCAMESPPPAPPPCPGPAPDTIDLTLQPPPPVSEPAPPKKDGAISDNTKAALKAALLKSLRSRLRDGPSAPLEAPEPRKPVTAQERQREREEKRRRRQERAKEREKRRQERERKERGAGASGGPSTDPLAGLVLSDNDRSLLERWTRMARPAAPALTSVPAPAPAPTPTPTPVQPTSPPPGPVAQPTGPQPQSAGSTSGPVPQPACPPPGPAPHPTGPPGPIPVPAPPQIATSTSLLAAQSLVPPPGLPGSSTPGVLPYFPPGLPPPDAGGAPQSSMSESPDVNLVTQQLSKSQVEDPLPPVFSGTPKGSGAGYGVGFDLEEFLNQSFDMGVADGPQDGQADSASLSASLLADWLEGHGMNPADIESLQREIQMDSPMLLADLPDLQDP
compound,measurement,setting,value
CC[C@@]1(O)C(=O)OCc2c1cc1n(c2=O)Cc2cc3cc(O)ccc3nc2-1,red/green cell ratio (normalised),"[1]; actives lie on both sides, counts scaled to control wells, 1 = unselective",0.94 (inactive)
same,normalised cell number,[1]; measured here: epithelial PC-3E GFP cell survival,0.31
same,normalised cell number,[1]; measured here: mesenchymal TEM4-18 mCherry cell survival,0.29
same,AC50,[2],16.6 nM (active)
same,AC50,[3],1870 nM (active)
same,AC50,[4],83.3 nM (active)
same,AC50,[5],66.1 nM (active)
same,AC50,[6],148 nM (active)
same,outcome,[7],inactive
same,fold fluorescence,[8],7.95 [at 137.2 µM] (inactive)
same,luciferase signal,[9],44 AU (inactive)
same,inhibition,"[10]; at 0.5 µM, stronger effect = higher value",25.9% (inactive) and 5.42% (inactive)
same,inhibition,"[10]; measured here: combination with BGB IC20, at 0.005 µM",4.22% and -3.99%
same,inhibition,"[10]; measured here: combination with BGB IC40, at 0.005 µM",-42.5% and -15.9%
same,inhibition,[10]; [25],-16% and -4.31%
same,inhibition,"[10]; measured here: combination with cisplatin, at 0.5 µM, stronger effect = higher value",62.8% and 48.1%
same,inhibition,"[10]; measured here: combination with cisplatin, at 5 µM, stronger effect = higher value",89.7% and 78.7%
same,inhibition,"[11]; BGB combo, at 5 µM",98.1% and 98.5%
same,inhibition,[11]; at 0.5 µM,78.7% (inactive) and 83.5% (active)
same,inhibition,"[11]; cisplatin combo, at 5 µM",96.5% and 98%
same,inhibition,[11]; [26],82.7% and 84.4%
same,inhibition,[11]; [27],71% and 81.1%
same,inhibition,"[11]; single agent, at 5 µM",96.6% and 97.8%
same,inhibition,"[12]; BGB IC20 combo, at 0.005 µM",23.2% and 34.7%
same,inhibition,"[12]; BGB IC40 combo, at 0.005 µM",40.1% and 53.7%
same,inhibition,"[12]; BGB IC40 combo, at 0.05 µM",93.9%
same,inhibition,[12]; at 0.5 µM,-30.2% (inactive) and -10.4% (inactive)
same,inhibition,"[12]; cisplatin combo, at 0.05 µM",93.6% and 93.9%
same,inhibition,"[12]; cisplatin combo, at 0.5 µM",-46.6% and -4.75%
same,inhibition,"[12]; cisplatin combo, at 5 µM",-24.4% and 16.7%
same,inhibition,"[12]; measured here: 5 uM single agent, at 5 µM",-21.1% and 2.06%
same,inhibition,[13]; at 0.5 µM,67.2% (inactive) and 79% (inactive)
same,inhibition,[13]; [25],-33.9% and 7.21%
same,inhibition,[13]; [28],83.2% and 73.4%
same,inhibition,[13]; [29],84.4% and 82.5%
same,inhibition,[14]; at 0.5 µM,99% (active) and 98.8% (active)
same,inhibition,"[14]; measured here: with BGB IC20, at 0.5 µM",97.9% and 98.3%
same,inhibition,"[14]; measured here: with BGB IC20, at 5 µM",98.2% and 98.3%
same,inhibition,"[14]; measured here: with cisplatin IC20, at 0.5 µM",99.3% and 98.9%
same,inhibition,"[14]; measured here: with cisplatin IC20, at 5 µM",99.6% and 99.7%
same,inhibition,"[14]; single agent, at 5 µM",99.5% and 99.7%
same,inhibition,[15]; at 0.5 µM,58.1% (inactive) and 64.8% (inactive)
same,inhibition,"[15]; measured here: combination with BGB at IC20, at 0.5 µM",81.9% and 74.5%
same,inhibition,"[15]; measured here: combination with cisplatin at IC20, at 0.5 µM",44.1% and 55.5%
same,inhibition,[16]; at 0.5 µM,99.4% (active) and 99.3% (active)
same,inhibition,"[16]; measured here: combo with BGB at IC20, at 0.5 µM",99.4%
same,inhibition,"[16]; measured here: combo with cisplatin at IC20, at 0.5 µM",99.4% and 99.2%
same,inhibition,[17]; at 0.5 µM,90.1% (active) and 89.5% (active)
same,inhibition,"[17]; measured here: inhibition with BGB combination, at 0.05 µM",17.9% and 40%
same,inhibition,"[17]; measured here: inhibition with cisplatin combination, at 0.05 µM",28.7% and 40.8%
same,inhibition,[18]; at 0.5 µM,21.3% (inactive) and 29.5% (inactive)
same,inhibition,[18]; [28],63.4% and 65.4%
same,inhibition,[18]; [29],76.4% and 77.8%
same,inhibition,[19]; at 0.5 µM,69.5% (inactive) and 70% (inactive)
same,inhibition,"[19]; measured here: BGB combination, at 0.5 µM",63.8% and 64.7%
same,inhibition,"[19]; measured here: BGB combination, at 5 µM",63.6% and 74.3%
same,inhibition,"[19]; measured here: cisplatin combination, at 0.5 µM",71.5% and 68.7%
same,inhibition,"[19]; measured here: cisplatin combination, at 5 µM",80.4% and 83.5%
same,inhibition,"[20]; BGB combination, concentration series, at 5 µM",96.9% and 98%
same,inhibition,[20]; at 0.5 µM,97.1% (active) and 97.8% (active)
same,inhibition,"[20]; cisplatin combination, concentration series, at 5 µM",99.8% and 104%
same,inhibition,[21]; at 0.5 µM,84.1% (active) and 83.3% (active)
same,inhibition,"[21]; measured here: combo with BGB IC20, at 0.5 µM",91.6% and 86.1%
same,inhibition,"[21]; measured here: combo with cisplatin IC20, at 0.5 µM",76% and 80.4%
same,inhibition,[22]; at 0.5 µM,13.5% (inactive) and 7.41% (inactive)
same,inhibition,"[22]; cisplatin combination, at 0.5 µM",46.9% and 55.3%
same,inhibition,"[22]; cisplatin combination, at 5 µM",28% and 7.98%
same,inhibition,"[22]; measured here: BGB IC40 combination 0.05 uM, at 0.05 µM",-21.8% and -8.97%
same,inhibition,"[22]; single agent, at 5 µM",42.3% and 44.7%
same,inhibition,[23]; at 0.5 µM,36.1% (inactive) and 38.1% (inactive)
same,inhibition,"[23]; cisplatin combo, at 5 µM",72.4% and 72.1%
same,inhibition,"[23]; measured here: BGB IC40 combination, at 0.05 µM",-15.2% and -13.6%
same,inhibition,[23]; [28],47.7% and 55.8%
same,inhibition,"[23]; single agent, at 5 µM",59.8% and 73%
same,inhibition,[24]; at 0.5 µM,81.7% (active) and 82.4% (active)
same,inhibition,[24]; [26],95.3% and 93.8%
same,inhibition,[24]; [27],74.8% and 76.7%
same,inhibition,"[24]; single agent, at 0.05 µM",4.98% and 48.5%
same,inhibition,"[24]; single agent, at 5 µM",99.8% and 99.9%
